Compounds without any hit were thinned out: in the full panel of roughly 83,000, 20% have a hit.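 For each line, cells grew in 96-well plates with the test compound present at a single concentration for 48 hours.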 Unmarked numbers belong to inactive results. Active and inactive are the calls of the source. The calls were made as follows: active = growth percent below 10; inactive = the rest.

What all share (test): NCI-60 one-dose screen, 48 h (100 = growth as untreated, 0 = no growth, -100 = all killed)
Conditions in all cases: 10 µM unless noted

Assay [1] deals with NCI-H23 lung.
Assay [2] concerns NCI-H226 lung.
In assay [3] the test system is NCI-H322M lung.
Assay [4] deals with HOP-62 NSCLC.
Assay [5] has as its system NCI-H460 lung.
The subject of assay [6] is NCI-H522 lung.
The subject of assay [7] is A549/ATCC NSCLC.
In assay [8] the test system is 786-0 renal.
Assay [9] has as its system COLO 205 colon.
Assay [10] relates to DU-145 prostate.
Assay [11] relates to K-562 leukemia.
Assay [12] deals with MALME-3M melanoma.
In assay [13] the test system is MDA-MB-231 breast.
The test system of assay [14] is RXF 393 renal.
The test system of assay [15] is SF-268 CNS.
In assay [16] the test system is SF-295 CNS.
For assay [17], the system named is SF-539 CNS.
Assay [18] deals with UACC-257 melanoma.
For assay [19], the system named is M14 melanoma.
Assay [20] concerns HCT-15 colon.

As to `CN(C)c1cccc2c(S(=O)(=O)N[C@H]3CC[C@H]4[C@@H]5CCc6cc(O)ccc6[C@H]5CC[C@]34C)cccc12`, the growth was 40.8% in assay [1]; 51% in assay [2]; 57.3% in assay [3]; 66.8% in [4]; 7.05% (active) in assay [5]; -10.5% (active) in assay [6]. For the same compound, the growth in [7] is 18.5%; in assay [8], 34.9%; in assay [9] it was 8.09% (active); in assay [10], 24%; in [11], 2.22% (active); in [12] it was 29.6%. Also, the growth in [13] was 35%; in assay [14], 11.2%; in assay [15], 40.6%; in assay [16], 44.9%; in [17], 44.7%; in assay [18], 52.8%. For the same compound, the growth in [19] was 31.3%; in assay [20] it was 18%.
For `CC(=O)c1nc2ccccc2n1CCn1cc(CC(N)C(=O)O)c2ccccc21` (stereo not given), the growth is 90.3% in [1]; 102% in assay [2]; 93.6% in assay [3]; 97.7% in [4]; 115% in assay [5]; 96.9% in assay [6]. The growth is 103% in [7]; 115% in assay [8]; 103% in [9]; 104% in [10]; 92.5% in [11]; 100% in assay [12]. In addition, the growth in [13] is 77.3%; in assay [14], 120%; in assay [15] it was 110%; in [16] it was 110%; in [17] it was 101%; in [18], 110%. Moreover, the results for the growth in assay [19] and in [20] were 103% and 96.3%, respectively.
As for `COc1ccc(OC)c(/C=C/c2nc(=S)n(-c3ccc(Cl)cc3)[nH]2)c1`, the growth in [1] was 48.7%; in assay [2], 73.3%; in assay [3] it was 100%; in [4], 69.7%; in assay [5] it was 38.9%; in assay [6], 82.1%. Also, the growth in [7] was 66.3%; in assay [8], 58.9%; in [9], 104%; in assay [10] it was 87.6%; in assay [11] it was 22.4%; in assay [12], 29.8%. Besides, the growth in assay [13] was 87.2%; in assay [14] it was 51.9%; in assay [15] it was 73.7%; in [16], 31.2%; in assay [17] it was 39.5%; in assay [18], 77.6%. The values for the growth in [19] and in assay [20] were 31% and 41.2%, respectively.
Regarding `CCN1C2=C(SC(=S)C1=C1SC(C(=O)OC)=C(C(=O)OC)S1)SC(=Nc1ccc(OC)cc1)C2=O`, the growth in [1] was -42.5% (active); in assay [2], -66.7% (active); in [3], 48.4%; in assay [4] it was -13.7% (active); in assay [5], -47.5% (active); in assay [6] it was -15.2% (active). The growth in [7] is 17.7%; in assay [8], -64.6% (active); in assay [9], -3.6% (active); in assay [10], -46.1% (active); in assay [11], 7.47% (active); in [12] it was -28% (active). The growth in assay [13] was 4.53% (active); in assay [14], -87.7% (active); in assay [15], 1.48% (active); in assay [16] it was 2.33% (active); in assay [17], -24.1% (active); in assay [18], -55.1% (active). For the same compound, the growth in assay [19] is -54.7% (active); in assay [20], -20.7% (active).
For `O=C(OC[C@H]1O[C@H](OC(=O)c2cc(O)c(O)c(OC(=O)c3cc(O)c(O)c(O)c3)c2)[C@H](OC(=O)c2cc(O)c(O)c(OC(=O)c3cc(O)c(O)c(O)c3)c2)[C@@H](OC(=O)c2cc(O)c(O)c(OC(=O)c3cc(O)c(O)c(O)c3)c2)[C@@H]1OC(=O)c1cc(O)c(O)c(OC(=O)c2cc(O)c(O)c(O)c2)c1)c1cc(O)c(O)c(OC(=O)c2cc(O)c(O)c(O)c2)c1`, the growth in assay [1] is 19%; in [2], 7.2% (active); in [3], 19.3%; in assay [4] it was 46.2%; in assay [5], 11.6%; in [6] it was -11% (active). Moreover, the growth in assay [7] was 34%; in assay [8] it was 18.5%; in [9], 55.1%; in [10], 30.3%; in assay [11], 31.5%; in assay [12], 49%. Moreover, the growth was 23.5% in assay [13]; -12.7% (active) in assay [14]; 27.2% in assay [15]; 9.95% (active) in assay [16]; 29.3% in assay [17]; 60.2% in assay [18]. For the same compound, the values for the growth in assay [19] and in assay [20] were 17.6% and 28.6%, respectively.
For `O=C(CCc1nnc(Cn2ccnc2)o1)c1nc2ccccc2[nH]1`, the growth in [1] is 102%; in assay [2], 115%; in assay [3], 92.9%; in assay [4], 102%; in assay [5], 116%; in assay [6], 98.4%. The growth was 103% in assay [7]; 105% in assay [8]; 119% in [9]; 108% in assay [10]; 101% in [11]; 77.8% in [12]. In addition, the growth in [13] was 89.7%; in assay [14], 124%; in assay [15], 111%; in [16], 111%; in assay [17] it was 100%; in assay [18], 114%. Moreover, the growth in assay [19] was 105%; in [20] it was 100%.
For the compound `COc1cc2c(c(OC)c1OC)CCc1cnoc1-2`, the growth was 104% in [1]; 102% in [2]; 107% in assay [3]; 156% in assay [4]; 106% in assay [5]; 102% in [6]. For the same compound, the growth in [7] is 103%; in assay [8] it was 155%; in assay [9], 134%; in assay [10] it was 116%; in [11], 99.8%; in [12] it was 100%. For the same compound, the growth was 107% in assay [13]; 121% in assay [14]; 109% in [15]; 108% in [16]; 100% in [17]; 103% in assay [18]. The growth in assay [19] is 122%; in assay [20], 102%.
In the case of `CC(C)c1nc(N(C)S(C)(=O)=O)nc(-c2ccc(F)cc2)c1/C=C/[C@@H](O)C[C@@H](O)CC(=O)O`, the growth in assay [1] was 109%; in assay [2] it was 105%; in assay [3], 93.9%; in assay [4] it was 108%; in assay [5], 118%; in assay [6], 69.9%. Also, the growth was 97.9% in [7]; 106% in assay [8]; 105% in assay [9]; 103% in assay [10]; 130% in [11]; 104% in assay [12]. For the same compound, the growth in assay [13] is 63.7%; in assay [14], 105%; in assay [15], 77.5%; in assay [16], 100%; in assay [17], 97.6%; in [18] it was 103%. In addition, the growth was 104% in [19] and 95.2% in [20].

The values above are taken from PubChem BioAssay (NCI).
